# Screening data as filed in PubChem BioAssay.
# Rows were chosen to be rich in hits. Some 1.8% of all compounds tested hit in one or more screens of this group.
# Myeloid diff 2 – promotes myeloid progenitor differentiation; ER-HoxA9 myeloid progenitors, lysozyme-GFP differentiation, flow cytometry; calls only at 10 µM; actives 1% (n = 360,000);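 active = normalized GFP-positive differentiation at or above the plate's own cutoff, the solvent-only control mean plus 3 SD; inconclusive = no clear call, values can overlap the other calls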;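 note: cells exposed to compound for four days before flow analysis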
# LAP4 TOR yeast – alters LAP4-GFP fluorescence in TOR pathway yeast screen | S. cerevisiae LAP4-GFP multiplex, flow cytometry GFP, 3 h; median GFP as percent of DMSO wells | GFP response vs DMSO, % at 10 µM | actives 0.34% (n = 320,000) | AID 2023;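 active = GFP response vs DMSO above a set limit, about the screen mean plus 3 SD, cut at about 150% in these data; inconclusive = under 70 cell events counted for the yeast strain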
# CIT2-GFP yeast – modulators of TOR pathway CIT2-GFP in S. cerevisiae. S. cerevisiae CIT2-GFP strain, flow cytometry, 3 h; 100 means same as DMSO wells. GFP response vs DMSO, % at 10 µM. actives 0.065% (n = 320,000). AID 2029;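 active = GFP response relative to DMSO above a set limit, near the screen mean plus 3 SD, cut at about 150% in these data; inconclusive = Fewer than 70 cells measured for a yeast strain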;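 note: ratio of well median GFP fluorescence to mean of DMSO wells on the plate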
# AGP1-GFP MLPCN – modulators of TOR pathway AGP1-GFP in S. cerevisiae. AID 2066. S. cerevisiae AGP1-GFP multiplex flow cytometry, 3 h; GFP as percent of DMSO wells. actives 0.02% (n = 320,000). GFP response vs DMSO, % at 10 µM;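 active = GFP response relative to DMSO above a set limit, near screen average plus 3 SD, cut at about 150% in these data; inconclusive = fewer than 70 cells counted for the yeast strain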;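 note: median GFP channel fluorescence of the gated AGP1 strain per well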
# RPL19A TOR yeast – alters RPL19A-GFP fluorescence in TOR pathway yeast screen; percent response vs DMSO, % at 10 µM; actives 0.3% (n = 330,000); AID 2025; S. cerevisiae RPL19A-GFP strain, flow cytometry, 3 h; hits give low values;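 active = percent response vs DMSO below 50%; inconclusive = fewer than 70 events counted for the yeast strain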;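 note: median channel GFP fluorescence of the barcoded RPL19A-GFP strain; ratio of sample median GFP to plate DMSO average so 100% = DMSO; lower means less RPL19A-GFP as with rapamycin TOR inhibition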
# MEP2-GFP yeast – alters MEP2-GFP fluorescence in TOR pathway yeast screen | GFP response vs DMSO, % at 10 µM | actives 0.51% (n = 330,000) | S. cerevisiae MEP2-GFP strain, flow cytometry GFP, 3 h; 100% = DMSO control level | AID 2016;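 active = GFP response versus DMSO above a set limit, roughly screen mean plus 3 SD, cut at about 180% in these data; inconclusive = fewer than 70 cells counted for a yeast strain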;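 note: median GFP fluorescence of the barcode-gated MEP2-GFP cells per well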
# Active calls of the source: *; i = inactive; u = inconclusive; x = no result given; + = active, no number; [ ] = dose if it differs, or a comment.
SMILES,Myeloid diff 2,LAP4 TOR yeast,CIT2-GFP yeast,AGP1-GFP MLPCN,RPL19A TOR yeast,MEP2-GFP yeast
CCOc1cc(NC(=S)NCC2CCCO2)c(OCC)cc1NC(=O)c1ccccc1C (configuration not stated),+,100,110,88,90,130
CCOc1ccccc1NC(=O)c1cccc2c1C(=O)N(C1CCCCC1)C2,i,98,96,95,98,99
COc1ccc(/C=C/C(=O)Oc2cc(C)[nH]c(=O)c2[N+](=O)[O-])cc1OC,i,103,107,94,98,108
O=S(=O)(c1ccc(NC(=S)N/N=C/c2cccc(Oc3ccccc3)c2)cc1)N1CCOCC1,i,127,170*,111,113,165
Fc1ccc(-n2c(-c3ccco3)nc3nc4ccccc4nc32)cc1,+,98,115,104,101,106
COC(=O)Cn1c(N2CCCC2)nc2c1c(=O)n(C)c(=O)n2C,i,92,103,96,99,92
O=C(CN1C(=O)C2CC=CCC2C1=O)Nc1ccc(F)cc1F (configuration not stated),i,104,97,103,98,101
COc1ccc(CN(C)C(=O)c2ccc3ccccc3n2)cc1F,i,116,99,92,103,121
Oc1ccccc1CC=NC1CCCCC1,+,x,x,x,x,x
COc1cccc(-c2noc(C3CCCN(S(=O)(=O)c4cccc(Cl)c4C)C3)n2)c1 (configuration not stated),i,99,100,98,103,99
COc1ccccc1CN1CC(C(=O)NCCc2ccccc2Cl)CCC1=O (configuration not stated),i,92,103,105,100,104
COc1ccc(CCNC(=O)Cn2c(=O)n(CC3CCCO3)c(=O)c3cc(OC)c(OC)cc32)cc1OC (configuration not stated),i,99,105,104,98,96
O=C(NC1CCCc2ccccc21)c1n[nH]c(=O)c2ccccc12 (configuration not stated),+,107,124,121,101,109
Cc1cccnc1Nc1nc(-c2ccccc2)cs1,i,88,104,97,104,102
CCOc1cc(N2CCOCC2)c(OCC)cc1NC(=O)COC(=O)c1cc(C)oc1C,i,99,96,99,94,100
COc1cc(/C=C/C(=O)O)cc(OC)c1O,+,100,81,83,101,101
O=C1CCC(C(=O)NCc2cccnc2)N1 (configuration not stated),i,98,97,94,98,100
O=c1[nH]nc(-c2ccc(F)cc2)cc1Cc1ccccc1,i,116,104,118,97,95
O=C1c2ccccc2C(=O)c2c(/C=C/N3CCCCC3)ccnc21,+,x,x,x,x,x
CCOc1ccc(CCNC(=O)C2CCN(S(=O)(=O)N3CCCCC3)CC2)cc1OCC,i,88,89,91,93,85
COc1cc(C(=O)Oc2c(CN3CCOCC3)cc(Cl)c3cccnc23)cc(OC)c1OC,+,99,91,91,93,99
CN(C)CCNC(=O)c1ccc(Cl)s1,+,105,99,104,100,101
CC1(C)CC(=O)C2=C(C1)OC(N)=C(C#N)C2c1cc2c(cc1[N+](=O)[O-])OCO2 (configuration not stated),i,98,97,90,95,99
Cc1ccc(N2C(=O)c3ccccc3NC2c2ccccc2O)cc1 (configuration not stated),i,141,145,99,110,200*
CC(/C=C/c1ccc(N(C)C)cc1)=N\N=C(/N)SC1CC(=O)N(c2ccc(C(=O)O)cc2)C1=O (configuration not stated),+,97,97,99,104,117
CCc1nc2ccccc2c2nc3ccccc3n12,i,103,96,97,102,102
O=C(CSc1nc2cc(S(=O)(=O)N3CCOCC3)ccc2o1)Nc1c(F)cccc1F,i,95,85,93,95,96
COc1ccc(C(C)NCCC(c2ccc(OC(C)C)cc2)c2ccccc2OC)cc1 (configuration not stated),+,105,99,96,101,103
CC(=O)N1CCC(=NNS(=O)(=O)c2cccc([N+](=O)[O-])c2)CC1,i,x,x,x,x,x
CC(C)Oc1ccc(CN2CCC2(C)C(=O)Nc2ccc(Cl)c(Cl)c2)cc1 (configuration not stated),i,x,x,x,x,x
